Results filed as inconclusive are left out. Calls of active or inactive are those of the source. Rule for the calls: active = hit-call score of the fitted dose curve at least 0.9, where 1 is the maximum; inconclusive = response in the unintended direction; inactive = score below 0.9.
Experiments:
[1] = molecular target: human Sirtuin 1 (SIRT1), SIRT1 (gene 23411) (UniProt Q96EB6); assay: NVS_ENZ_hSIRT1: NovaScreen (NVS) Enzymatic Assay for human Sirtuin 1 (SIRT1) (AID 2283219)
Procedure, shortened: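 Cell-free recombinant SIRT1 with a fluorescent substrate; substrate and product separated by electrophoretic mobility shift and read by fluorescence intensity, 1 h after dosing. Primary screen at 25 uM in duplicate; hits re-run in concentration-response up to 50 uM, relative to DMSO.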

[2] = molecular target: human Sirtuin 3 (SIRT3), SIRT3 (gene 23410) (UniProt Q9NTG7); assay: NVS_ENZ_hSIRT3: NovaScreen (NVS) Enzymatic Assay for human Sirtuin 3 (SIRT3) (AID 2283222)
Procedure, shortened: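 Cell-free enzyme assay with recombinant protein and fluorescent substrate, product separated by electrophoretic mobility shift; read 1 hour after dosing. Screened in duplicate at 25 uM, then singleton concentration-response up to 50 uM; loss of signal versus DMSO.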

[3] = molecular target: human Sirtuin 2 (SIRT2), SIRT2 (gene 22933) (UniProt Q8IXJ6); assay: NVS_ENZ_hSIRT2: NovaScreen (NVS) Enzymatic Assay for human Sirtuin 2 (SIRT2) (AID 2283217)
Procedure, shortened: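 Single-point duplicate screen at 25 uM, then concentration-response (max 50 uM) for chemicals passing threshold. Enzyme activity of recombinant human SIRT2 measured after 1 hr by fluorescence with mobility-shift separation of product; DMSO baseline.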

[4] = molecular target: human Protein Tyrosine Phosphatase Receptor Type F (PTPRF), PTPRF (gene 5792) (UniProt P10586); assay: NVS_ENZ_hPTPRF: NovaScreen (NVS) Enzymatic Assay for human Protein Tyrosine Phosphatase Receptor Type F (PTPRF) (AID 2283213)
Procedure, shortened: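 Cell-free fluorescence enzyme assay with recombinant protein and substrate; product separated by electrophoretic mobility shift. Read 1 h after dosing, single 25 uM duplicate screen, then concentration-response up to 50 uM; loss of signal vs DMSO.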

[5] = molecular target: human SRC Proto-Oncogene, Non-receptor Tyrosine Kinase (SRC), SRC (gene 6714) (UniProt P12931); assay: NVS_ENZ_hSRC: NovaScreen (NVS) Enzymatic Assay for human SRC Proto-Oncogene, Non-receptor Tyrosine Kinase (SRC) (AID 2283223)
Procedure, shortened: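 Compounds passing 30% inhibition at 25 uM (duplicate) were titrated to a top concentration of 50 uM. Enzyme activity read by fluorescence with mobility-shift substrate/product separation after 1 h; DMSO baseline.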

[6] = molecular target: human Vascular Endothelial Growth Factor Receptor 1 (VEGFR1), FLT1 (gene 2321) (UniProt P17948); assay: NVS_ENZ_hVEGFR1: NovaScreen (NVS) Enzymatic Assay for human Vascular Endothelial Growth Factor Receptor 1 (VEGFR1) (AID 2283226)
Procedure, shortened: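 Kinase activity of recombinant human VEGFR1 was read by fluorescence after electrophoretic separation of product from substrate, 1 h post-dosing; initial duplicate single-point testing at 25 uM, followed by concentration-series follow-up, with DMSO as baseline.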

[7] = molecular target: human Vascular Endothelial Growth Factor Receptor 3 (VEGFR3), FLT4 (gene 2324) (UniProt P35916); assay: NVS_ENZ_hVEGFR3: NovaScreen (NVS) Enzymatic Assay for human Vascular Endothelial Growth Factor Receptor 3 (VEGFR3) (AID 2283229)
Procedure, shortened: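 Chemicals first run in duplicate at 25 uM, with actives re-tested in concentration series to a top of 50 uM. Recombinant VEGFR3 activity measured after 1 h via fluorescence with mobility-shift product separation; inhibition fitted relative to DMSO.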

[8] = molecular target: human Vascular Endothelial Growth Factor Receptor 2 (VEGFR2), KDR (gene 3791) (UniProt P35968); assay: NVS_ENZ_hVEGFR2: NovaScreen (NVS) Enzymatic Assay for human Vascular Endothelial Growth Factor Receptor 2 (VEGFR2) (AID 2283230)
Procedure, shortened: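 Cell-free recombinant VEGFR2 kinase, fluorescent substrate with electrophoretic mobility-shift separation; read 1 h after dosing. Screened at 25 uM in duplicate, hits to concentration-response up to 50 uM; loss-of-signal versus DMSO.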

[9] = test system: bovine Angiotensin II Receptor Type 2 (AT2), gene 407157; assay: NVS_GPCR_bAT2: NovaScreen (NVS) G Protein-Coupled Receptor Assay for bovine Angiotensin II Receptor Type 2 (AT2) (AID 2283240)
Procedure, shortened: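 Radioligand displacement on bovine cerebellar membranes, 1 hour incubation, filter-based scintillation counting; loss of signal vs DMSO. Duplicate single-point screen at 25 uM, then concentration-response to 50 uM maximum.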

[10] = molecular target: rabbit Imidazoline 2 Central (I2C), CKB (gene 100009085) (UniProt P00567); assay: NVS_ENZ_rabI2C: NovaScreen (NVS) Enzymatic Assay for rabbit Imidazoline 2 Central (I2C) (AID 2283228)
Procedure, shortened: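 Rabbit brain membranes, cell-free; readout by filter-based scintillation counting 1.5 hours after dosing, loss of signal vs DMSO. Initial duplicate test at 25 uM, then concentration-response with 50 uM top concentration.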

[11] = molecular target: human Protein Tyrosine Phosphatase Receptor Type M (PTPRM), PTPRM (gene 5797) (UniProt P28827); assay: NVS_ENZ_hPTPRM: NovaScreen (NVS) Enzymatic Assay for human Protein Tyrosine Phosphatase Receptor Type M (PTPRM) (AID 2283215)
Procedure, shortened: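 Read-out is fluorescence after electrophoretic separation of substrate and product, taken 1.33 h post-dosing with recombinant enzyme. Compounds screened at 25 uM in duplicate, then concentration series for actives; activity as signal loss relative to DMSO.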

[12] = molecular target: sheep Cyclooxygenase-2 (Cox2), PTGS2 (gene 443460) (UniProt P79208); assay: NVS_ENZ_oCOX2: NovaScreen (NVS) Enzymatic Assay for sheep Cyclooxygenase-2 (Cox2) (AID 2283231)
Procedure, shortened: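 Enzyme from ovine placenta, cell-free; colorimetric absorbance read 0.66 hour after dosing, loss of signal vs DMSO. Screened in duplicate at 25 uM, then concentration-response up to 50 uM.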

[13] = NVS_GPCR_bNPY_NonSelective: NovaScreen (NVS) G Protein-Coupled Receptor Assay for bovine Neuropeptide Y (NPY) Receptor, Non-selective Binding (AID 2283245)
Procedure, shortened: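 Displacement of radioligand from bovine hippocampal membrane receptors, read by filtration and scintillation counting after 1 hour. Concentration-response to a top of 50 uM followed a 25 uM duplicate primary screen. Loss of signal versus DMSO.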

[14] = molecular target: rat Constitutive Nitric Oxide Synthase (CNOS), Nos1 (gene 24598) (UniProt P29476); assay: NVS_ENZ_rCNOS: NovaScreen (NVS) Enzymatic Assay for rat Constitutive Nitric Oxide Synthase (CNOS) (AID 2283236)
Procedure, shortened: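 Single 25 uM duplicate screen, then concentration series to 50 uM for chemicals meeting threshold. Rat brain membrane-derived CNOS activity detected radiometrically by filtration and scintillation counting, 1 h after compound addition; DMSO as baseline.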

[15] = molecular target: sheep Cyclooxygenase-1 (Cox1), PTGS1 (gene 443551) (UniProt P05979); assay: NVS_ENZ_oCOX1: NovaScreen (NVS) Enzymatic Assay for sheep Cyclooxygenase-1 (Cox1) (AID 2283239);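 note: actives reduce cyclooxygenase activity so potencies are for inhibitors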
Procedure, shortened: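 Ovine seminal vesicle extract; absorbance (colorimetric) enzyme read-out at 0.66 h post-dose. Primary: single conc 25 uM, duplicate. Follow-up: concentration series on actives. Activity = signal loss vs DMSO baseline.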

[16] = molecular target: Adenosine receptor A1 (Bos taurus) (UniProt P28190); assay: NVS_GPCR_bAdoR_NonSelective: NovaScreen (NVS) G Protein-Coupled Receptor Assay for bovine Adenosine Receptor (AdoR), Non-selective Binding (AID 2283244)
Procedure, shortened: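 Cell-free binding with membranes from bovine striatum: radioligand displaced by test chemical, read after 1 h by filtration and scintillation. Single-point 25 uM duplicate primary, 50 uM top concentration in follow-up curves, DMSO baseline.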

[17] = molecular target: bovine Dopamine Receptor (DR), Non-selective Binding, DRD1 (gene 281125) (UniProt Q95136); assay: NVS_GPCR_bDR_NonSelective: NovaScreen (NVS) G Protein-Coupled Receptor Assay for bovine Dopamine Receptor (DR), Non-selective Binding (AID 2283241)
Procedure, shortened: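 Filter-based radioligand binding with bovine striatal membrane, incubated 1 h; DMSO as negative baseline. Initial duplicate single-point test at 25 uM preceded concentration series for actives.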

[18] = molecular target: rat Catechol-O-Methyl Transferase (COMT), Comt (gene 24267) (UniProt P22734); assay: NVS_ENZ_rCOMT: NovaScreen (NVS) Enzymatic Assay for rat Catechol-O-Methyl Transferase (COMT) (AID 2283235)
Procedure, shortened: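 Rat dorsal striatum extract served as COMT source; product quantified by HPLC/spectrophotometry, read at 0 h after dosing. Primary single-concentration screen at 25 uM, followed by concentration series to a 50 uM maximum.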

Sequence of rabbit Imidazoline 2 Central (I2C), CKB (gene 100009085) (P00567 whole entry, looked up): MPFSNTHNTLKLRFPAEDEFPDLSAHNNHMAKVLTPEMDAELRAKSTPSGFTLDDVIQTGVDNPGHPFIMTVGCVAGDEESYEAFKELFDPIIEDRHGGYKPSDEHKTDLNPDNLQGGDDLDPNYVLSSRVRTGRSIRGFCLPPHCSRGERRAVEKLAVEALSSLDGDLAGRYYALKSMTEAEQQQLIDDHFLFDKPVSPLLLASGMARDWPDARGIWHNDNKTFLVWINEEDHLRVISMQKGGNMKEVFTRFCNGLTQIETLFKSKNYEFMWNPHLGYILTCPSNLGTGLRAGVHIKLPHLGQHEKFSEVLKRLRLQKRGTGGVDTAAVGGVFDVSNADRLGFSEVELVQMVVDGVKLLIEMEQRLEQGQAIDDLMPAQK
Sequence of human Vascular Endothelial Growth Factor Receptor 2 (VEGFR2), KDR (gene 3791) (P35968 whole entry, looked up): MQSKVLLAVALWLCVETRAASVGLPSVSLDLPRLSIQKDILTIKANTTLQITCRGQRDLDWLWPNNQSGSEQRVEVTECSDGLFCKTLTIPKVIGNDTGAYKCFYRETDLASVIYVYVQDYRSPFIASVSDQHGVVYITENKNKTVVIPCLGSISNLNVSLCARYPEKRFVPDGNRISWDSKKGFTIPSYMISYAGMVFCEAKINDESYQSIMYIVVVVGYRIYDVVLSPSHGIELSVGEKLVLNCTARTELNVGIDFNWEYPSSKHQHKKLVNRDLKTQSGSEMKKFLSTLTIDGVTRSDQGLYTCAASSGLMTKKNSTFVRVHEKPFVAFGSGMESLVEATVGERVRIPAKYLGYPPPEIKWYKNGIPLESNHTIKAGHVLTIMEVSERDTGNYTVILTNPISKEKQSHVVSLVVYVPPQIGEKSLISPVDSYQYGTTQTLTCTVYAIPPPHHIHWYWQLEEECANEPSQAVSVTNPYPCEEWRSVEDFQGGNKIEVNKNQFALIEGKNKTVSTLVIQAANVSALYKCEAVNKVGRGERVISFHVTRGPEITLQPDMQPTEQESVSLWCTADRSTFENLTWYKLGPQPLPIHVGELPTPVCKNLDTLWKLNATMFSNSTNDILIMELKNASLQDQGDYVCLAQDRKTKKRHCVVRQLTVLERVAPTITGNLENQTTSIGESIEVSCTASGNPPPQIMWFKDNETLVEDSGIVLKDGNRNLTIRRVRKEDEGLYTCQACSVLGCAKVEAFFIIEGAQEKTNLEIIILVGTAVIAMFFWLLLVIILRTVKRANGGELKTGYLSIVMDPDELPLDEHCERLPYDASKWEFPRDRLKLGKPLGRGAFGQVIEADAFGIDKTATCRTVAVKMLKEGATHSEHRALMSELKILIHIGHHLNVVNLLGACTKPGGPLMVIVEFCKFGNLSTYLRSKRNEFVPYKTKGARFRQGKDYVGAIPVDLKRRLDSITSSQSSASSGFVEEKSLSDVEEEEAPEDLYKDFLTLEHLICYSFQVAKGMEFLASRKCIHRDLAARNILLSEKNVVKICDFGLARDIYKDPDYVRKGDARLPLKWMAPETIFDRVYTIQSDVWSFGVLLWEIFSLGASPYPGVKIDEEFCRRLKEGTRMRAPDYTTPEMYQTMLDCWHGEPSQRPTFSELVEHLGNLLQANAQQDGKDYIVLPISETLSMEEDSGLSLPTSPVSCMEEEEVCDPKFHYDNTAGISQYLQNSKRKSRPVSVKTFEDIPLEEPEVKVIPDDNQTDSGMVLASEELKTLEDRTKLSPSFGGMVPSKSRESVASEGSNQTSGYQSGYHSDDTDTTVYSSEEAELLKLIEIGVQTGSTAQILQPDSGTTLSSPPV
Sequence of rat Constitutive Nitric Oxide Synthase (CNOS), Nos1 (gene 24598) (P29476 whole entry, looked up): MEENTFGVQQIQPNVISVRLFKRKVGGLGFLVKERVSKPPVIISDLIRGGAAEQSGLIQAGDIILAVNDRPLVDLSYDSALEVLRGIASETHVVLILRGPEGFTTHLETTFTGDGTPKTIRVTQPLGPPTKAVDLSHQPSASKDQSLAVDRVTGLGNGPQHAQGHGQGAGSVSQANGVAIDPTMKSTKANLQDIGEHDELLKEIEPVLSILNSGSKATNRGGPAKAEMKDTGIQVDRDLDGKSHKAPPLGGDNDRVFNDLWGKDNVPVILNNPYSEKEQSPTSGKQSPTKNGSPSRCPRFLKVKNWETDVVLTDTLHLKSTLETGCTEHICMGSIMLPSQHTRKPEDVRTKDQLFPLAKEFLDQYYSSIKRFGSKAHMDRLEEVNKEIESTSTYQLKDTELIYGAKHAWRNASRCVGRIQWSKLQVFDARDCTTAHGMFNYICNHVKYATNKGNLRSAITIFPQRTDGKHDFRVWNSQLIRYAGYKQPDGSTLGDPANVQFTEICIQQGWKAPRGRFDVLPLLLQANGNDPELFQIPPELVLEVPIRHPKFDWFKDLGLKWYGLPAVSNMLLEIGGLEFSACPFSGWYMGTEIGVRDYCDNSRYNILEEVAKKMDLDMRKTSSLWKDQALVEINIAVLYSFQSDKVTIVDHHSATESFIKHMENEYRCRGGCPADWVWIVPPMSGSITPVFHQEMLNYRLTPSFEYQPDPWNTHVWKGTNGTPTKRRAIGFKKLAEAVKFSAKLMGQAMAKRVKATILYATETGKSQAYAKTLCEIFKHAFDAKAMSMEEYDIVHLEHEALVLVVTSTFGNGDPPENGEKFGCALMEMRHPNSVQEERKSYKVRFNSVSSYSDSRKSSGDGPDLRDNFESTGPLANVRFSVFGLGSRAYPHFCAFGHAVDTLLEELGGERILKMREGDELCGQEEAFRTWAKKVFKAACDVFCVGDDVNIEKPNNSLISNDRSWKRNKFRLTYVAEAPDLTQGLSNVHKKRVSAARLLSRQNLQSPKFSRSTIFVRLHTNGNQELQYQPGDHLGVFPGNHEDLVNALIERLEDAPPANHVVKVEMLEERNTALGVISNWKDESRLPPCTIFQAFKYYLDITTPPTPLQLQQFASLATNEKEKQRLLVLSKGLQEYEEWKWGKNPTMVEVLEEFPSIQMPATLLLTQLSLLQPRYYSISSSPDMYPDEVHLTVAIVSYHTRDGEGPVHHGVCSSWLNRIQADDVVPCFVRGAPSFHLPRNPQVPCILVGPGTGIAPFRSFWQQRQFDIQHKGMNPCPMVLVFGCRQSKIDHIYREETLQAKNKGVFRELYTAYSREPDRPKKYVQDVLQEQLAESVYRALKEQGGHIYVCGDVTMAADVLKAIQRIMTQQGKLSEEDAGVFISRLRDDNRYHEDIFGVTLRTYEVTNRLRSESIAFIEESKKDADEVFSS
Sequence of human Sirtuin 1 (SIRT1), SIRT1 (gene 23411) (Q96EB6 whole entry, looked up): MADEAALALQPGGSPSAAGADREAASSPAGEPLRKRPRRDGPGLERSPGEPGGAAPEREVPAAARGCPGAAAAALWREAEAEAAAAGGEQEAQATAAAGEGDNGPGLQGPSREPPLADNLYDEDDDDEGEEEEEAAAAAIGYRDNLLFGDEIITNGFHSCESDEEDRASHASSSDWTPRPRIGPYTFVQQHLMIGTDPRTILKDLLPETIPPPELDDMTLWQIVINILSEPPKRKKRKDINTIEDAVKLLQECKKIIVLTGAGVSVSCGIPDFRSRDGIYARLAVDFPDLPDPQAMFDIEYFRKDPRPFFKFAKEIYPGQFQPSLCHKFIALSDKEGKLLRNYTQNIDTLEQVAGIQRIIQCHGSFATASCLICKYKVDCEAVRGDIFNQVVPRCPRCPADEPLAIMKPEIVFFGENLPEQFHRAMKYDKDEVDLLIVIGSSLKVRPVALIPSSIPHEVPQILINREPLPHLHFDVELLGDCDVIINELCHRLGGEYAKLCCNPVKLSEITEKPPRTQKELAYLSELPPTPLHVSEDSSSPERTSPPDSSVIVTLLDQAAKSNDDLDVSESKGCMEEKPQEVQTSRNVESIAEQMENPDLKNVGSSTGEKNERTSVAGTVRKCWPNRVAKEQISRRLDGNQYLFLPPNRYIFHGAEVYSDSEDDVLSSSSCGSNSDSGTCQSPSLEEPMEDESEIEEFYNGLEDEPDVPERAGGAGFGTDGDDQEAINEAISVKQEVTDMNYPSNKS
Sequence of sheep Cyclooxygenase-1 (Cox1), PTGS1 (gene 443551) (P05979 whole entry, looked up): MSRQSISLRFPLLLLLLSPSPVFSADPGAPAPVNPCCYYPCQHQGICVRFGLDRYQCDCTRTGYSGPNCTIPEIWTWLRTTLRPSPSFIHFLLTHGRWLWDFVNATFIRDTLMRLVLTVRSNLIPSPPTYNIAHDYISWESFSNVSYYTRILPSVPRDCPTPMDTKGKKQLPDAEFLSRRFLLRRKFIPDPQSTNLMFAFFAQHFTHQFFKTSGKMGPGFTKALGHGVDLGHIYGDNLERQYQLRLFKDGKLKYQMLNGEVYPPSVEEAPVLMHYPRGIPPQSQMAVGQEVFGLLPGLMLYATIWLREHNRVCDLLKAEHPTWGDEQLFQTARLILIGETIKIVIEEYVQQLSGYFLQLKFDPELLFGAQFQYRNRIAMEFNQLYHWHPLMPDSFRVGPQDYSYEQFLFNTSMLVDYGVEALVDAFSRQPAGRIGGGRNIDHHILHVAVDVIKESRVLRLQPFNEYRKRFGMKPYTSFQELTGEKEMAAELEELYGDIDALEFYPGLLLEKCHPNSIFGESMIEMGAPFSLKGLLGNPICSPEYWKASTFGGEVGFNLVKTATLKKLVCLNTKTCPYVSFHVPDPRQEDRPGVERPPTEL
Sequence of human SRC Proto-Oncogene, Non-receptor Tyrosine Kinase (SRC), SRC (gene 6714) (P12931 whole entry, looked up): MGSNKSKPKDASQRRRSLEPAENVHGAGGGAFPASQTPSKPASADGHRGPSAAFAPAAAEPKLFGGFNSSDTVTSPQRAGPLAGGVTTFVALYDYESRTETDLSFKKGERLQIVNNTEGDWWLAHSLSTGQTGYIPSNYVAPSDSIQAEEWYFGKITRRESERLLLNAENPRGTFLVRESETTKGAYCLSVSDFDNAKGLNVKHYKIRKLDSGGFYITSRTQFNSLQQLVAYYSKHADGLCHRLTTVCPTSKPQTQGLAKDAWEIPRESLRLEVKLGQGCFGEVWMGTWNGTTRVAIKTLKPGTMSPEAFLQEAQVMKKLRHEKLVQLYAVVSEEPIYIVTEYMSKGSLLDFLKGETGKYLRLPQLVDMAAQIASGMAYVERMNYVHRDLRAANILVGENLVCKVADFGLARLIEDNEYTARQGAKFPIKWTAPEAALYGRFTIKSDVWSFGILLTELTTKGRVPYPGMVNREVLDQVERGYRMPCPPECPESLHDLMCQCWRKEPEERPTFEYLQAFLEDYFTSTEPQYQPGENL

For `CC(C)c1nnc2ccc(-c3ocnc3-c3cc(F)ccc3F)cn12`, the outcome [1] was “inactive” and the outcome [2] was “inactive”.
For `COCc1nnc(-c2ccc[n+]([O-])c2)n1-c1c(Cl)c(Cl)cc2[nH]c(=O)c(=O)[nH]c12`, the outcome [3] was “inactive” and the outcome [1] was “inactive”.
In the case of `CCCCCCCC/C=C\CCCCCCCC(=O)OC[C@@H](O)[C@H]1OC[C@H](O)[C@H]1O`, the outcome [4] is reported as “inactive”, the outcome [3] is reported as “inactive” and the outcome [1] is reported as “inactive”. For the same molecule, the outcome [5] was “inactive”, the outcome [6] was “inactive” and the outcome [7] was “inactive”. For the same molecule, the AC50 [8] was 40.7 µM (active) and the outcome [9] was “inactive”.
For `CCc1cccc(CC)c1N`, the outcome [1] was “inactive”.
With `Cn1c(=O)c2[nH]cnc2n(C)c1=O` the outcome [5] was “inactive”.
For `Cc1nccn1-c1ccc(Sc2cccc(C3(C(N)=O)CCOCC3)c2)cc1`, the AC50 [10] was 9.43 µM (active).
With `c1ccc2ncccc2c1` the outcome [11] was “inactive” and the AC50 [10] was 6.6 µM (active).
In the case of `COc1cc(C(C)C)c2c(c1)S(=O)(=O)N(COc1cc(=O)n3cccc(OCCN4CCCCC4)c3n1)C2=O`, the outcome [10] is reported as “inactive”, the outcome [12] is reported as “inactive” and the outcome [13] is reported as “inactive”.
For `OC[C@H]1O[C@@H]2O[C@H]3[C@H](O)[C@@H](O)[C@@H](O[C@H]4[C@H](O)[C@@H](O)[C@@H](O[C@H]5[C@H](O)[C@@H](O)[C@@H](O[C@H]6[C@H](O)[C@@H](O)[C@@H](O[C@H]7[C@H](O)[C@@H](O)[C@@H](O[C@H]1[C@H](O)[C@H]2O)O[C@@H]7CO)O[C@@H]6CO)O[C@@H]5CO)O[C@@H]4CO)O[C@@H]3CO`, the AC50 [12] was 3.51 µM (active).
In the case of `CCCCCCCCCCCCCCO`, the outcome [8] is reported as “inactive” and the AC50 [14] is reported as 11.7 µM (active).
With `CCCCC(CC)C(=O)OCCOCCOCCOC(=O)C(CC)CCCC` (stereo unspecified) the outcome [10] was “inactive”, the outcome [7] was “inactive” and the AC50 [14] was 5.94 µM (active).
With `C=CCc1cc(S(=O)(=O)c2ccc(O)c(CC=C)c2)ccc1O` the AC50 [8] was 21.2 µM (active), the AC50 [15] was 1.07 µM (active) and the AC50 [16] was 16.7 µM (active).
For `c1ccc(C(O[C@@H]2CCCN(CCc3ccc4c(c3)OCO4)C2)c2ccccc2)cc1`, the AC50 [10] was 4.09 µM (active), the outcome [9] was “inactive” and the AC50 [17] was 10.6 µM (active).
With `OCc1ccccc1` the AC50 [12] was 12.3 µM (active).
For `CCn1nc(C)c2c1C(=O)NCC(c1ccc(O)cc1)=N2`, the outcome [12] was “inactive”.
With `OCc1c[nH]c2ccccc12` the AC50 [15] was 25 µM (active).
In the case of `O=C(O)c1cccc(C[C@@H]2COc3ccc(OCc4nc5cc(F)ccc5s4)cc3[C@@H]2O)c1`, the outcome [10] is reported as “inactive” and the outcome [14] is reported as “inactive”.
With `O=C1CN(N=Cc2ccc([N+](=O)[O-])o2)C(=O)N1` the outcome [14] was “inactive” and the outcome [15] was “inactive”.
In the case of `CC(C)C(=O)Nc1ccc([N+](=O)[O-])c(C(F)(F)F)c1`, the outcome [10] is reported as “inactive” and the outcome [13] is reported as “inactive”.
With `OCCNCCO` the outcome [8] was “inactive”.
With `CC[C@H](C)C(=O)O[C@H]1C[C@H](O)C=C2C=C[C@H](C)[C@H](CC[C@@H](O)C[C@@H](O)CC(=O)O)[C@H]21` the outcome [7] was “inactive”, the outcome [8] was “inactive” and the AC50 [12] was 4.48 µM (active). The outcome [18] was “inactive” and the outcome [15] was “inactive”.
In the case of `O=C(N[C@H](CO)[C@H](O)c1ccc([N+](=O)[O-])cc1)C(Cl)Cl`, the outcome [15] is reported as “inactive”.
With `O=C(O)c1cccc(C(=O)O)c1` the outcome [15] was “inactive”.
In the case of `CCCCCCCCN(C)C`, the outcome [10] is reported as “inactive” and the outcome [14] is reported as “inactive”.

Source: PubChem BioAssay (EPA / NIEHS)
